Measured values from PubChem BioAssay (NCI).
This is part of a sample that, as a whole, favours compounds with a hit. Of some 83,000 tested, about 20% had one in any assay.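 Interpretation: 100, growth as untreated; towards 0, rising growth inhibition; 0, no net growth; 0 to -100, cell death. Compounds scoring below 10 were considered active.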 Active and inactive are the calls of the source.

Tests used:
Assay in all cases: NCI-60 one-dose screen, 48 h (100 = growth as untreated, 0 = no growth, -100 = all killed)
Conditions in all cases: 10 µM unless noted
NCI-H23 lung = system: NCI-H23 lung
NCI-H226 lung = system: NCI-H226 lung
NCI-H322M lung = system: NCI-H322M lung
NCI-H460 lung = system: NCI-H460 lung
HOP-92 NSCLC = system: HOP-92 NSCLC
NCI-H522 lung = system: NCI-H522 lung
A549/ATCC NSCLC = system: A549/ATCC NSCLC
786-0 renal = system: 786-0 renal
DU-145 prostate = system: DU-145 prostate
K-562 leukemia = system: K-562 leukemia
MALME-3M melanoma = system: MALME-3M melanoma
MDA-MB-231 breast = system: MDA-MB-231 breast
RXF 393 renal = system: RXF 393 renal
SF-268 CNS = system: SF-268 CNS
SF-295 CNS = system: SF-295 CNS
SF-539 CNS = system: SF-539 CNS
UACC-257 melanoma = system: UACC-257 melanoma
COLO 205 colon = system: COLO 205 colon
M14 melanoma = system: M14 melanoma
HOP-62 NSCLC = system: HOP-62 NSCLC

Measured: growth

CCOC(=O)c1c2c(c(C)n1C)-c1nn(Cc3ccc(OC)cc3)cc1CC2
active: HOP-92 NSCLC -0.787%
inactive: NCI-H23 lung 83.2% | NCI-H226 lung 94.5% | NCI-H322M lung 190% | NCI-H460 lung 111% | NCI-H522 lung 90.7% | A549/ATCC NSCLC 91.9% | 786-0 renal 74.7% | DU-145 prostate 106% | K-562 leukemia 69.1% | MALME-3M melanoma 161% | MDA-MB-231 breast 98.2% | RXF 393 renal 113% | SF-268 CNS 103% | SF-295 CNS 100% | SF-539 CNS 111% | UACC-257 melanoma 113%

Cc1c2c(cn1Cc1ccccc1)CCc1cn[nH]c1-2
inactive: NCI-H23 lung 89.2% | NCI-H226 lung 101% | NCI-H322M lung 106% | NCI-H460 lung 101% | HOP-92 NSCLC 70.1% | NCI-H522 lung 97.5% | A549/ATCC NSCLC 99.3% | 786-0 renal 98.1% | DU-145 prostate 117% | K-562 leukemia 51.8% | MALME-3M melanoma 105% | MDA-MB-231 breast 89.3% | RXF 393 renal 87.6% | SF-268 CNS 89.6% | SF-295 CNS 81.5% | SF-539 CNS 92.7% | UACC-257 melanoma 107%

CN(C)S(=O)(=O)n1cnc([C@@H]2[C@@H]3C(=O)OC[C@@H]3C[C@]23N=CN(Cc2ccccc2)C3=O)c1
inactive: NCI-H23 lung 128% | NCI-H226 lung 110% | NCI-H322M lung 110% | NCI-H460 lung 113% | HOP-92 NSCLC 110% | NCI-H522 lung 102% | A549/ATCC NSCLC 123% | 786-0 renal 102% | COLO 205 colon 118% | DU-145 prostate 111% | K-562 leukemia 116% | MALME-3M melanoma 110% | MDA-MB-231 breast 112% | RXF 393 renal 126% | SF-268 CNS 95.6% | SF-295 CNS 105% | SF-539 CNS 98.5% | UACC-257 melanoma 116%

O=C1CSC(c2ccccc2Cl)N1c1nnc(Cn2cnnc2)o1 (centres undefined)
active: K-562 leukemia 8.59% | SF-295 CNS -32.6%
inactive: NCI-H23 lung 51.7% | NCI-H226 lung 78.8% | NCI-H322M lung 87.1% | HOP-92 NSCLC 43% | NCI-H522 lung 101% | A549/ATCC NSCLC 58% | 786-0 renal 41.9% | DU-145 prostate 104% | MALME-3M melanoma 28.9% | MDA-MB-231 breast 68.6% | SF-268 CNS 94.7% | SF-539 CNS 39.7% | M14 melanoma 20.4%

O=C1Nc2ccccc2SC1C1SC(=S)N(Cc2ccccc2)C1=O (centres undefined)
inactive: NCI-H23 lung 96.5% | NCI-H226 lung 107% | NCI-H322M lung 113% | HOP-92 NSCLC 53.1% | NCI-H522 lung 100% | A549/ATCC NSCLC 93% | 786-0 renal 100% | MALME-3M melanoma 53.7% | MDA-MB-231 breast 94.8% | SF-268 CNS 37.7% | SF-295 CNS 63.2% | SF-539 CNS 90.7% | UACC-257 melanoma 88.3% | M14 melanoma 94.5%
active: DU-145 prostate -34.7% | K-562 leukemia 4.45%

Nc1ccc(S(=O)(=O)Nc2ccsc2-c2nc(-c3ccccc3)no2)cc1
inactive: NCI-H23 lung 83.5% | NCI-H226 lung 84.5% | NCI-H322M lung 83.3% | HOP-62 NSCLC 35.8% | NCI-H522 lung 30.2% | A549/ATCC NSCLC 42.7% | 786-0 renal 86% | DU-145 prostate 76.5% | K-562 leukemia 13.5% | MALME-3M melanoma 70.5% | MDA-MB-231 breast 61.8% | RXF 393 renal 83.3% | SF-268 CNS 67.2% | SF-295 CNS 69.8% | SF-539 CNS 75.6% | UACC-257 melanoma 67.2% | M14 melanoma 32.1%

CCNCCNc1cc(C2CCCC2)c(C#N)c2nc3ccccc3n12
active: NCI-H460 lung 2.84% | NCI-H522 lung 6.72% | A549/ATCC NSCLC 7.98% | K-562 leukemia -28.3% | MALME-3M melanoma -46.6% | MDA-MB-231 breast -45% | RXF 393 renal -32.4% | SF-295 CNS -61.7% | SF-539 CNS -82.4% | UACC-257 melanoma -27.3% | M14 melanoma -25.7%
inactive: NCI-H23 lung 69.6% | NCI-H226 lung 46.1% | NCI-H322M lung 23.7% | HOP-92 NSCLC 52.3% | 786-0 renal 20% | DU-145 prostate 28% | SF-268 CNS 22.1%

CC(C)CCC[C@@H](C)[C@H]1CCC2C3=CCn4c(=O)ccc(=O)n4C3CC[C@@]21C (some centres undefined)
active: NCI-H23 lung -55.4% | NCI-H226 lung -91.8% | NCI-H322M lung -55.3% | NCI-H460 lung -89.9% | HOP-92 NSCLC -94% | NCI-H522 lung -66.1% | A549/ATCC NSCLC -79.3% | 786-0 renal -100% | DU-145 prostate -93.7% | K-562 leukemia -40% | MDA-MB-231 breast -89.2% | RXF 393 renal -76% | SF-268 CNS -91.6% | SF-295 CNS -92.3% | SF-539 CNS -99.5% | UACC-257 melanoma -79.3% | M14 melanoma -98%

COc1cc2oc3cc(C)oc(=O)c3c2cc1OC
inactive: NCI-H23 lung 94.1% | NCI-H226 lung 96.8% | NCI-H322M lung 103% | NCI-H460 lung 105% | HOP-92 NSCLC 92.9% | NCI-H522 lung 82.1% | A549/ATCC NSCLC 87.7% | 786-0 renal 83.4% | DU-145 prostate 99.6% | K-562 leukemia 128% | MDA-MB-231 breast 99.4% | RXF 393 renal 104% | SF-268 CNS 108% | SF-295 CNS 89.7% | SF-539 CNS 94.8% | UACC-257 melanoma 92.8% | M14 melanoma 102%

CN1CCC(=C2c3ccccc3C=Cc3ccccc32)CC1
active: MDA-MB-231 breast 8.64%
inactive: NCI-H23 lung 83.7% | NCI-H226 lung 96% | NCI-H322M lung 104% | NCI-H460 lung 93.3% | HOP-92 NSCLC 67% | NCI-H522 lung 39% | A549/ATCC NSCLC 91.1% | 786-0 renal 67.5% | MALME-3M melanoma 105% | RXF 393 renal 51.6% | SF-268 CNS 79.8% | SF-295 CNS 88.1% | SF-539 CNS 87.4% | UACC-257 melanoma 81.7% | M14 melanoma 91.7%

Cc1cnc(Nc2ccc(N3CCN(C)CC3)cc2)nc1Nc1ccc(Cl)c(NS(=O)(=O)C(C)(C)C)c1
inactive: NCI-H23 lung 18.9% | HOP-62 NSCLC 14.1% | NCI-H460 lung 20.5% | DU-145 prostate 13.4% | MALME-3M melanoma 19.3% | SF-268 CNS 15.7% | SF-295 CNS 26.1%
active: NCI-H226 lung 7.11% | HOP-92 NSCLC -27.8% | NCI-H522 lung -28.8% | A549/ATCC NSCLC -26.1% | 786-0 renal -30.4% | K-562 leukemia 7.56% | MDA-MB-231 breast 4.33% | RXF 393 renal -78.2% | SF-539 CNS -36.4% | UACC-257 melanoma 5.3% | M14 melanoma 8.84%

COc1c(C)cnc(CSc2nc(-c3ccc(C)cc3)cn2-c2ccc(Cl)cc2)c1C
inactive: NCI-H23 lung 97% | NCI-H226 lung 102% | HOP-62 NSCLC 89.5% | NCI-H460 lung 101% | HOP-92 NSCLC 103% | NCI-H522 lung 55.9% | A549/ATCC NSCLC 88.6% | 786-0 renal 95.3% | COLO 205 colon 96% | DU-145 prostate 107% | MALME-3M melanoma 93.4% | MDA-MB-231 breast 88.5% | RXF 393 renal 108% | SF-268 CNS 99.6% | SF-295 CNS 110% | SF-539 CNS 105% | UACC-257 melanoma 91.5%

O=C1N(c2ccccc2)C(=S)N[C@]12[C@H](c1ccccc1)C1CCCN1[C@]21C(=O)NC2C=CC(Cl)=C[C@H]21 (some centres undefined)
inactive: NCI-H23 lung 96.2% | NCI-H226 lung 82.5% | HOP-62 NSCLC 91.5% | NCI-H460 lung 102% | HOP-92 NSCLC 56.7% | NCI-H522 lung 61.8% | A549/ATCC NSCLC 75.4% | 786-0 renal 97% | DU-145 prostate 103% | K-562 leukemia 81.5% | MALME-3M melanoma 97% | MDA-MB-231 breast 88.4% | RXF 393 renal 100% | SF-268 CNS 101% | SF-295 CNS 103% | SF-539 CNS 103% | UACC-257 melanoma 69.8% | M14 melanoma 81.9%

CN1CCN(C(=O)[C@@]2(C)CC[C@]3(C)CC[C@]4(C)C(=CC[C@@H]5[C@@]6(C)C/C(=C/c7ccncc7)C(=O)C(C)(C)[C@@H]6CC[C@]54C)[C@@H]3C2)CC1
active: K-562 leukemia 7.71%
inactive: NCI-H23 lung 59.3% | NCI-H226 lung 88.6% | HOP-62 NSCLC 68.4% | NCI-H460 lung 24.4% | HOP-92 NSCLC 34.3% | NCI-H522 lung 69% | A549/ATCC NSCLC 45.9% | 786-0 renal 58.4% | DU-145 prostate 76.1% | MALME-3M melanoma 42.3% | MDA-MB-231 breast 69.4% | RXF 393 renal 46.3% | SF-268 CNS 67.9% | SF-295 CNS 63.6% | SF-539 CNS 57.7% | UACC-257 melanoma 40.8% | M14 melanoma 49.8%

O=C(O)c1ccccc1C(=O)Nc1ccc(Cl)cc1
inactive: NCI-H23 lung 99.3% | NCI-H226 lung 118% | HOP-62 NSCLC 107% | NCI-H460 lung 106% | HOP-92 NSCLC 97.8% | NCI-H522 lung 91% | A549/ATCC NSCLC 85% | 786-0 renal 94% | COLO 205 colon 107% | DU-145 prostate 103% | K-562 leukemia 68.6% | MALME-3M melanoma 109% | MDA-MB-231 breast 104% | RXF 393 renal 128% | SF-268 CNS 94.5% | SF-295 CNS 101% | SF-539 CNS 98.6% | UACC-257 melanoma 78.3%

C=C1c2c(C)nn(-c3ccc(NC(C)=O)cc3)c2N(C)C23CC1C1(C)c4c(C)nn(-c5ccc(NC(C)=O)cc5)c4N(C)C(C)(CC12)C3 (centres undefined)
active: NCI-H460 lung 8.58%
inactive: NCI-H23 lung 58.2% | NCI-H226 lung 47.2% | HOP-62 NSCLC 55.9% | HOP-92 NSCLC 65% | NCI-H522 lung 42.9% | 786-0 renal 43.5% | DU-145 prostate 46.8% | K-562 leukemia 14.9% | MALME-3M melanoma 71.1% | MDA-MB-231 breast 48.4% | RXF 393 renal 29.9% | SF-268 CNS 43.8% | SF-295 CNS 35.6% | SF-539 CNS 63.1% | UACC-257 melanoma 38.4% | M14 melanoma 19.6%
